Experimental data: PubChem BioAssay (NCI)
About 83,000 compounds went through this panel and 20% of them were active in at least one assay; those are over-represented in the sample as a whole.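 Treatment: one concentration, 48 hours, 96-well format. Scoring: percent growth, with anything below 10 considered active.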 Values without a mark were called inactive. Activity calls are given as the source filed them.

Experiments:
Assay in all cases: NCI-60 one-dose screen, 48 h (100 = growth as untreated, 0 = no growth, -100 = all killed)
Settings in all cases: 10 µM unless noted
NCI-H23 lung = tested on: NCI-H23 lung
NCI-H226 lung = tested on: NCI-H226 lung
NCI-H322M lung = tested on: NCI-H322M lung
HOP-62 NSCLC = tested on: HOP-62 NSCLC
NCI-H460 lung = tested on: NCI-H460 lung
HOP-92 NSCLC = tested on: HOP-92 NSCLC
NCI-H522 lung = tested on: NCI-H522 lung
A549/ATCC NSCLC = tested on: A549/ATCC NSCLC
786-0 renal = tested on: 786-0 renal
COLO 205 colon = tested on: COLO 205 colon

| Compound | growth (NCI-H23 lung) | growth (NCI-H226 lung) | growth (NCI-H322M lung) | growth (HOP-62 NSCLC) | growth (NCI-H460 lung) | growth (HOP-92 NSCLC) | growth (NCI-H522 lung) | growth (A549/ATCC NSCLC) | growth (786-0 renal) | growth (COLO 205 colon) |
| --- | --- | --- | --- | --- | --- | --- | --- | --- | --- | --- |
| CCN(CC)CCN1C(=O)c2c(c(C)c3c(oc4ccc(OC)cc43)c2C)C1=O | 97.9% | 14.3% | 95.2% | 93.7% | 74.3% | 84.7% | 95% | 94.5% | -30% (active) | 96.1% |
| COC(=O)/C=C1/SC(=Nc2ccc([N+](=O)[O-])cc2)N(CCc2c[nH]c3ccc(O)cc23)C1=O | 64.9% | 86.1% | 87.5% | 27.5% | 17.4% | 27.3% | 57.4% | 69.3% | 44.2% | 78.1% |
| COc1ccc(/C=C/C(c2cc(OC)c(OC)c(OC)c2)n2cncn2)cc1 (stereo not given) | 67% | 76% | 61.2% | 41.8% | 22.1% | 40.3% | 28.4% | 35.5% | 39.6% | 30.7% |
| CCOC(=O)/C=C1\S/C(=N\Nc2cc(=O)[nH]c3ccccc23)N(c2ccccc2)C1=O | 97.9% | 95.4% | 101% | 92.1% | 107% | 88.8% | 96.7% | 103% | 101% | 106% |
| O=C(CSc1nc(-c2ccccc2)cc(=O)[nH]1)Nc1nc(-c2ccccc2)cs1 | 84.3% | 76.2% | 93.4% | 109% | 106% | 72.5% | 74.4% | 95.3% | 103% | 115% |
| O=C(NNC(=O)c1nc2cc(F)ccc2n2cccc12)c1cnccn1 | 45.7% | 42.4% | 45.2% | 29.7% | 14.7% | 47.7% | 56.1% | 28.5% | 51.9% | 16.5% |
| COc1ccc(-c2nc3c(N)c(CO)cnc3s2)cc1 | 86.7% | 41.6% | 76% | 100% | 97.6% | 77% | 92.1% | 91.7% | 95% | 104% |
| Cc1cccc2c1C[C@@]1(C2=O)C(c2ccc(C(C)(C)C)cc2)=NOS1=O (stereo not given in full) | 83.2% | 80.7% | 92.2% | 90% | 92.2% | 74.3% | 90.8% | 90.3% | 99.7% | 105% |
| COc1ccc(Nc2ncccc2/C=C/C(=O)c2cc(OC)c(OC)c(OC)c2)cc1 | -8.11% (active) | -43.2% (active) | 52% | -19.2% (active) | -44.9% (active) | -33.8% (active) | -76.5% (active) | -57.1% (active) | -64.2% (active) | -77% (active) |
| Cc1ccc(Cl)cc1NC(=O)c1sc2nc3c(cc2c1N)C(=O)CCC3 | 63% | 88.3% | 95.7% | 60.9% | 28.1% | 56.9% | 22.9% | 53.9% | 89.3% | 39.7% |
| S=c1nc2oc(-c3ccccc3)c(-c3ccccc3)c2c(/N=C\c2ccco2)[nH]1 | 88.2% | 102% | 105% | 82.5% | 115% | 92.4% | 86.1% | 95.3% | 97% | 120% |
| CS(=O)(=O)c1nnc(-c2ccccc2)s1 | 99.4% | 113% | 111% | 85.5% | 111% | 103% | 11.6% | 87.1% | 88.7% | 77.3% |
| CCN1C(=O)N(CC)C2C1NC(=S)N2/N=C/c1ccc(C(F)(F)F)cc1 (stereo not given) | 79.8% | 74.2% | 82.5% | 71.2% | 75.6% | 50.6% | 48.2% | 39.8% | 79.7% | 80.7% |
| Fc1cccc(-c2ccc3c(c2)C2(CCNCC2)CN3)c1 | 92.1% | 98% | 101% | 105% | 106% | 91.3% | 90.4% | 99.9% | 98.5% | 107% |
| O=c1cc(-c2ccccc2)[nH]c2ncc(-c3ccc(F)cc3)n12 | 72.2% | 86.6% | 94.2% | 67.7% | 47.4% | 54.9% | 36% | 66.2% | 79.5% | 77.4% |
| C=CC(=O)Nc1ccc(Oc2nccc(Nc3nnc(-c4ccc(C)cc4)s3)n2)cc1 | 79.9% | 86.2% | 98.7% | 83.5% | 59.9% | 72.4% | 24.3% | 77% | 70.8% | 100% |
| COC(=O)CC[C@@H]1O[C@@H](c2ccc(F)cc2)[C@@H](O)[C@H]1O | 103% | 101% | 106% | 104% | 109% | 93.9% | 99.7% | 112% | 105% | 110% |
| CCc1ccc(CCC(=O)Nc2ncc(Cc3cc(Cl)ccc3Cl)s2)o1 | 48.4% | 42.8% | 36.7% | 29.9% | 10.3% | 51.6% | 3.35% (active) | 22.5% | 30.5% | 8.61% (active) |
| COc1ccc(/C=C/C(=O)c2cc3c(N)c(C(=O)Nc4cccc(Cl)c4C)sc3nc2C)cc1 | 19.8% | 34.8% | 33.1% | 20.7% | 0.238% (active) | 39.2% | -8.5% (active) | 17.6% | 4.44% (active) | -28.9% (active) |
| CC(=O)OC[C@]12CC[C@@H]([C@@H](C)c3nnc(-c4ccncc4)o3)[C@@H]1[C@H]1CC[C@@H]3[C@@]4(C)CC[C@H](OC(C)=O)C(C)(C)[C@@H]4CC[C@@]3(C)[C@]1(C)CC2 | 82% | 60.6% | 95.9% | 98.4% | 58.6% | 66.1% | 76.2% | 62.5% | 80.4% | 82.4% |
| CCCCCCCCCCCCCOC(=O)c1c(C)[nH]c(/C=C2\N=C(c3ccc[nH]3)C=C2OC)c1C | 31.4% | -38.1% (active) | 32.7% | 30.1% | 16.1% | -6.46% (active) | 5.93% (active) | -4.51% (active) | 22.3% | 7.58% (active) |
| CCOC(=O)c1c(C)nc2ccccc2c1/C=C/c1ccccc1 | 51% | 74.3% | 95.5% | 93.8% | 86.9% | 79.7% | 54.7% | 57.1% | 88.6% | 84.1% |
| COc1cc(Cl)c(C)cc1NC(=O)c1cc2ccccc2cc1O | 2% (active) | 13.3% | 9.8% (active) | 26.5% | 6.83% (active) | -15.4% (active) | -11.5% (active) | 10% | 14.1% | 86.9% |
| CCS/C(Nc1ccccc1)=C(\C#N)C(=O)Nc1ccc(OC)cc1 | 48.3% | 57.9% | 51.6% | 34.2% | 10.1% | 44.5% | 0.635% (active) | 34.6% | 39.5% | 17.5% |
| CC1(C)N=C(N)N=C(N)N1c1ccc(CCCCc2ccccc2)c(Cl)c1 | 6.38% (active) | 34.7% | 31.6% | 21.7% | 4.96% (active) | 19.3% | -6.62% (active) | 15.9% | 16.3% | -75.8% (active) |
| O=C1NC(=O)/C(=C/c2c(-c3ccccc3)nc3sc(COc4ccccc4)nn23)S1 | 86% | 93.5% | 96% | 102% | 102% | 66.4% | 83.6% | 96.6% | 81.6% | 132% |
